Compound activity deposited in PubChem by National Center for Advancing Translational Sciences (NCATS).
Shown is part of a subset that was picked to be rich in hits.
TSHR agonist = activates the human thyroid stimulating hormone receptor. AID 926. hit rate 0.48% among 73,000. HEK293-CNG-TSHR cells (CNG channel as cAMP sensor), membrane potential dye, cAMP. Potency, µM (highest dose often 57.1 µM), inactives show top-dose activation, actives largely listed as activators. P16473; active = well fitted activation curve with a large enough effect in the main read-out, with a control signal flat, not every such curve was filed as active; inconclusive = small, poorly fitted or top-dose-only effect, or a change in a side signal; inactive = no such curve, though single readings can be large or run the other way; % of control where 0% means no effect;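 also: the control signal comes from parental cells without the receptor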
Target sequence (P16473 whole entry, looked up): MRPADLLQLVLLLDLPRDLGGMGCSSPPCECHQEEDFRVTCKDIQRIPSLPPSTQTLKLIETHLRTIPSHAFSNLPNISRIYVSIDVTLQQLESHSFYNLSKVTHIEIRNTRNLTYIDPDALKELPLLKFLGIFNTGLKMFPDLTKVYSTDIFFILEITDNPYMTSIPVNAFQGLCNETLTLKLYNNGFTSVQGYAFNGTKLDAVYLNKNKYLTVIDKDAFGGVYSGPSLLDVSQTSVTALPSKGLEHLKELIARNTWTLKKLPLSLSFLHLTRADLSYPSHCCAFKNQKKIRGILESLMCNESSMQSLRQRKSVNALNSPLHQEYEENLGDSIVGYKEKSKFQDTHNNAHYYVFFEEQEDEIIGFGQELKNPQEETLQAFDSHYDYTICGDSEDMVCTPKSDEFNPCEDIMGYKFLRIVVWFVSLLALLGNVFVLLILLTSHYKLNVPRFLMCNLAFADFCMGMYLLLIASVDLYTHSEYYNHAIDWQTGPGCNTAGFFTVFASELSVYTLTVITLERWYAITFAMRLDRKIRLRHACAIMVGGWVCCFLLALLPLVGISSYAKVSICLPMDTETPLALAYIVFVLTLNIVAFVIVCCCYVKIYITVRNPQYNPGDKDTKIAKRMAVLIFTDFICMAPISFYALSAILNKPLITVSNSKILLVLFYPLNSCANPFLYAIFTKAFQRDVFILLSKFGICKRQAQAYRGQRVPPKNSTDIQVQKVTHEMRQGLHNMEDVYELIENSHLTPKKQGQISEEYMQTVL
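cAMP rise detected as CNG-channel membrane depolarization by fluorescent dye (emission 590 nm), 30 min after compound, following 60 min dye loading containing 100 uM RO 20-1724 at room temperature. Cells: TSHR/CNG HEK 293, with parental CNG HEK 293 as control.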
HEK293 cAMP ctrl = counter-screen for TSHR agonists: cAMP increase in parental HEK293. hit rate 2.5% among 73,000. parental HEK293 CNG cAMP sensor, membrane potential fluorescence. Potency, µM (highest dose often 57.1 µM), for inactives: at the highest dose activation, hits mostly activators. AID 938; also: % of control where 0% means no effect; nearly all actives have a fitted effect of over 55% in size
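Parental HEK 293 cells stably expressing a cAMP-gated CNG channel were loaded with membrane potential dye containing 100 uM RO 20-1724 for 60 min. Compound added for 30 min; depolarization read as fluorescence intensity at 590 nm.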
Imprint erasure = inducers of genomic imprint erasure in mouse ES cells. AID 1948. hit rate 0.02% among 110,000. Potency, µM (top dose mostly 60.7 µM), for inactives: at the top dose activity change, positive = activation, actives largely listed as activators. mouse ES Peg3-LacZ reporter, beta-gal luminescence, 40 h
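Readout: BetaGlo luminescence (5 min, room temp) for LacZ from the normally silent maternal Peg3 allele in female Peg3LacZ-Neo ES cells. Cells 300/well, 40 h, 37C, 5% CO2. Data normalized per plate to negative controls.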
Numbers without * were called inactive; ? = inconclusive; · = no result shown; [ ] = dose if it differs, or a comment. Unless noted, calls follow the shape of the dose curve; as a rule, active = well fitted activation curve with a large enough effect; inconclusive = small, poorly fitted or top-dose-only effect; inactive = no such curve, though single readings can be large or run the other way. Potency is read from the fitted curve at half-maximal effect.

SMILES | TSHR agonist | HEK293 cAMP ctrl | Imprint erasure
CC(C)C(NC(=O)c1ccccc1NC(=O)c1ccco1)C(=O)O (centres undefined) | ? | 32µM* | -1%
CCOc1ccccc1NC(=O)c1cc2c(Cl)nc3ccccc3c2s1 | · | · | 2%[10.9 µM]
COc1ccc(N(C(=O)c2ccco2)C(C(=O)NC2CCCC2)c2ccc(N(C)C)cc2)cc1OC (centres undefined) | 7% | 20% | -3%
Cc1ccc(CNC(=O)CN2C(=O)COc3ccc(S(=O)(=O)Nc4ccccc4)cc32)cc1 | · | · | 7%[10.9 µM]
CCNC(=O)C1CC(=O)N(Cc2ccc3c(c2)OCO3)C(=Nc2ccc(OCC)cc2)S1 (centres undefined) | 32µM* | 8% | -5%
CCn1c(C(=O)N2CCC(C(=O)NCCCSC3CCCCC3)CC2)cc2sccc21 | ? | 16µM* | -18%
CC(C)c1nc(N2CCN(C(=O)c3ccco3)CC2)c2c3c(sc2n1)CCCC3 | 10µM* | 19% | -29%
O=C(NCc1ccco1)c1cc2c(s1)CCCCC2 | 7% | 17% | -37%
O=C(Nc1ccccc1)c1ccc(Cc2nc3ccccc3[nH]2)cc1 | -5% | -11% | ·
O=C(CCC1N=C2c3ccccc3N=C(SCc3ccc(Cl)cc3)N2C1=O)NCc1ccco1 (centres undefined) | ? | 20µM* | -8%
CCOc1cccc(C(=O)Nc2cccc(-c3nc4ncccc4o3)c2C)c1 | ? | ? | -15%
c1csc(CSc2nc3ccccc3s2)c1 | 7% | 14% | -26%
c1ccc(-c2nnc3sc(-c4csc5c4CCCC5)nn23)cc1 | ? | 25µM* | 6%
Cc1ccc(NC(=O)C2(c3cccs3)CCOCC2)cc1Cl | · | · | -5%[10.9 µM]
CCOc1ccc(-c2cc3c(=O)n(Cc4nc(-c5ccc(OC)cc5OC)oc4C)ccn3n2)cc1Cl | · | · | -4%[10.9 µM]
CC(=O)C1(O)C(C)CC2C3CCC4CC(O)CCC4(C)C3=CCC21C (centres undefined) | ? | 13µM* | -2%
CCOc1ccc(CNS(=O)(=O)c2cc3c(cc2C)NC(=O)CO3)cc1 | · | · | 4%[10.9 µM]
C[C@@H](c1ccccc1)N1C(=O)[C@H]2[C@@H]3[C@H](O)C=CC(=O)[C@H]3CC[C@H]2C1=O | 8%[11.4 µM] | -2%[11.4 µM] | ·
Clc1ccc(-c2noc(-c3cccnc3N3CCN(c4ccccc4)CC3)n2)cc1 | · | · | -7%[10.9 µM]
CC(C)OC(=O)CSc1nnc(-c2cnccn2)n1Cc1ccco1 | 19% | 9% | 2%
O=C(CN1CCC(n2nnc3cc(F)ccc32)CC1)Nc1ccccc1N1CCOCC1 | 2% | 6% | -19%
Cc1nc(Nc2ccncc2)c2oc3ccccc3c2n1 | -3% | 10% | -23%
CCCC[C@H]1C[C@@H]1[C@@H]1N(P(=O)(c2ccccc2)c2ccccc2)[C@](CO)(c2ccccc2)CC12CC2 | ? | ? | -30%
CCC(Sc1nnc(C)s1)C(=O)Nc1nccs1 (centres undefined) | ? | 25µM* | -19%
CC1CCN(C(=O)c2ccc(NC(=O)c3nsc4ccccc34)cc2)CC1 | · | · | -6%[10.9 µM]
SMILES | TSHR agonist | HEK293 cAMP ctrl | Imprint erasure
O=c1cc(-c2ccc(O)c(O)c2)oc2cc(O[C@@H]3O[C@@H](CO)[C@@H](O)[C@@H](O)[C@H]3O)cc(O)c12 | -6% | -2% | ·
COc1ccc2nc3c(c(-c4ccccc4)c2c1)CCC3 | ? | 25µM* | -15%
COc1ccc2[nH]c(C(=O)c3ccccc3)cc2c1 | ? | 7.9µM* | -45%
COc1ccc(CNC(=O)C2CCN(C(=O)N3CCOc4ccc(Cl)cc43)CC2)cc1 | · | · | -6%[10.9 µM]
CCCCCOc1ccccc1Cn1c(=O)oc2ccc(C)cc21 | · | · | -6%[10.9 µM]
CCSc1nc2c(c(=O)n(C)c(=O)n2C)n1Cc1ccc(Cl)cc1 | ? | ? | -8%
O=C(Nc1ccccc1N1CCN(c2ccc(F)cc2)CC1)C1CCCCC1 | ? | 3.2µM* | -4%
N#CCCn1c(=O)c(CCc2ccccc2)nc2cnc(OCc3ccccc3)nc21 | ? | 4µM* | ·
CCOC(=O)CSc1nc2c(sc3ccccc32)c(=O)n1CCCN1CCOCC1 | ? | 13µM* | -17%
CC(C)CC(c1nnnn1Cc1ccco1)N1CCN(c2cccc(Cl)c2)CC1 (centres undefined) | ? | 10µM* | -16%
CCC1=C2CC[C@H]3C(=O)N(c4ccccc4)C(=O)[C@H]3[C@H]2[C@@]2(C)C(=O)N(CC(=O)OC)C(=O)N2C1=O | · | · | 2%
CCCN(CCC)C(=O)SCC | ? | ? | 3%
Cn1c(SCC(=O)OC2CCCCC2)nnc1-c1ccc2c(c1)OCO2 | ? | ? | -4%
O=C(c1ccco1)N(CC1CCCO1)c1nc(-c2ccccc2)cs1 (centres undefined) | ? | ? | -25%
CN(Cc1ccccc1)Cc1nc2c(c(=O)n(C)c(=O)n2C)n1Cc1ccccc1Cl | ? | ? | -4%
CCOC(=O)c1c(C)oc2nc(C)nc(NCCc3ccc(C)cc3)c12 | · | · | 13%[10.9 µM]
CCC(COC(=O)Nc1cccc(C)c1)NC(=O)OCC(C)C (centres undefined) | ? | ? | -34%
COc1ccc(CNc2nc3nc(C)cc(C)n3n2)cc1OC | 6% | -3% | 17%
Fc1ccc(-c2nnc(-c3ccc(Cl)cc3Cl)o2)cc1 | 14% | 14% | -50%
CNC(=O)c1cc2c(cn1)[nH]c1ccccc12 | ? | ? | -9%
COC(=O)c1c(NC(=O)COc2cc(C)c(Cl)c(C)c2)sc2c1CCCC2 | · | · | 18%[10.9 µM]
O=C(CN(C(=O)c1cc2c(s1)CCC2)C1CCCC1)NCc1cccs1 | ? | 32µM* | -14%
CN1CCN(c2ncc3nc(-c4ccccc4)c(=O)n(-c4ccccc4)c3n2)CC1 | 4% | -5% | ·
CC(=O)N1CCCC1c1nc2ccccc2n1Cc1ccccc1C (centres undefined) | · | · | -28%[10.9 µM]
CN(Cc1ccco1)c1nc(-c2ccccc2Cl)nc2ccccc12 | 18% | 23% | -3%
SMILES | TSHR agonist | HEK293 cAMP ctrl | Imprint erasure
CCOCCCn1c(C)nc2c(c1=O)c1nc3ccccc3nc1n2CCC1=CCCCC1 | ? | 20µM* | -11%
COc1cc(C2Nc3cccc4cccc(c34)N2)ccc1OC(C)=O | ? | 1.3µM* | -3%
Cc1cc(=O)oc2c(C)c(OCC(=O)N(C)C)ccc12 | -16% | -5% | -13%
COc1ccc(OC)c(CNC(=O)c2c(C)oc3ncn(CC(C)C)c(=O)c23)c1 | · | · | -2%[10.9 µM]
Cc1ccc(NC(=O)Cc2coc3c(C)c(C)ccc23)cc1Cl | · | · | -6%[10.9 µM]
CCc1cc(Br)ccc1N1C(=O)C2CC=CCC2C1=O (centres undefined) | 2.5µM* | 7%[11.4 µM] | -13%
COCCn1c(=O)c(C)nc2cnc(OC)nc21 | ? | ? | 9%
COc1ccc(CNS(=O)(=O)c2cnc(N)nc2)c(OC)c1 | · | · | -10%[10.9 µM]
Cc1ccccc1CNc1ncnc2c1ncn2C1OC(CO)C(O)C1O (centres undefined) | · | · | 14%
CCN(C(=O)CSc1nnc(-c2cc(OC)c(OC)c(OC)c2)o1)c1ccccc1 | · | · | -3%[10.9 µM]
